The values that follow come from PubChem BioAssay (NCI).

Each structure is given as a SMILES string. This is part of a sample that, as a whole, favours compounds with a hit. Of some 83,000 tested, about 20% had one in any assay.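 Note: values are percent growth. 100 is the growth of untreated cells, values between 100 and 0 indicate rising inhibition; between -100 and 0 indicates cell death.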 A number with no mark means an inactive call. The source made the active and inactive calls.

This test has as its system HOP-92 NSCLC. Put plainly: NCI-60 one-dose screen, 48 h (100 = growth as untreated, 0 = no growth, -100 = all killed). Particulars: 10 µM. The procedure: Growth inhibition of the HOP-92 human Non-Small Cell Lung tumor cell line is measured as a screen for anti-cancer activity. Cells are grown in 96 well plates and exposed to the test compound for 48 hours. Compounds are tested at a single concentration, which is 10^-5 M for most compounds. The reported endpoint is percent growth (GI% or GIPRCNT), where numbers from 0 - 100% represent growth inhibition, and numbers from -100% - 0 represent cell death. For example, a value of 40 represents 60% growth inhibition. A value of 0 means no net growth occurred over the course of the experiment. A value of -40 indicates 40% of cells at the beginning of the experiment died by the end of the experiment. A value of -100 means all cells are dead at the end of the experiment.
NCI-60 Human Tumor Cell Lines Screen was performed using the standard one-dose NCI protocol, which is described in more detail at https://dtp.cancer.gov/discovery_development/nci-60/default.htm.
Compounds with GIPRCNT values below 10 were considered active. Activity score was based on GIPRCNT using the following formula: […]
Score is 0 for GIPRCNT values of 100 or above, 50 for GIPRCNT values of 0, and 100 for GIPRCNT values of -100.
On to `Fc1ccc(-c2cc3nc(C(Cl)Cl)nc(-c4ccco4)n3n2)cc1`, for which the growth was -15.1% (active).
For `NC(N)=Nc1ccc(Oc2cccc(NC(N)=Nc3ccc(I)cc3F)c2)cn1`, the growth is -3.49% (active).
On to `CN(C)C(=O)c1cc(-c2ccc3ncnc(NCc4ccccc4)c3c2)cnc1N`, for which the growth was 81.1%.
For the molecule `c1ccc(C(c2nc3ncncc3[nH]2)N2CSc3nc4ccccc4n3C2)cc1` (stereo not given), the growth is 91.5%.
Consider `COc1ccc2c(c1)Oc1nc(N)c(C#N)c(N)c1C2Sc1ccc(C)cc1` (stereo not given), for which the growth is -35.9% (active).
Regarding `O=C(NNc1nc2cc(F)c(F)cc2n2cccc12)c1cnccn1`, the growth is 36.4%.
Consider `O=C1CC(=O)N2CSCN(C(c3ccccc3)c3nc4ncncc4[nH]3)C2=N1` (stereo not given), for which the growth was 112%.
Turning to `COc1cc(OC)c(/C=C/S(=O)(=O)Cc2ccc(OC)c(NCC(=O)NO)c2)c(OC)c1`, the growth is 51.8%.
Consider `COc1ccc(/C=N/NC(=O)c2cn(C3CC3)c3c(OC)c(N4CC5CCCNC5C4)c(F)cc3c2=O)cc1` (stereo not given), for which the growth was 74.5%.
Regarding `Cc1cc(S(=O)(=O)N(C)C)cc(NCC(=O)NC(=O)NCC(C)C)c1C`, the growth was 84.5%.
With `O=C(CSc1nc2ccccc2c(=O)n1-c1ccccc1)Nc1ccc(-c2nc3ccc([N+](=O)[O-])cc3[nH]2)cc1` the figure was 99.1%; with `O=c1[nH]c(Sc2sc3ccc(Cl)cc3c2CBr)nc(=S)[nH]1`, 1.66% (active).
Regarding `CCn1c2ccccc2c2cc(-n3nncc3-c3ccccc3)ccc21`, the growth is 57.8%.
The same measure for `CCn1c(SCC(=O)Nc2cccc(C(=O)/C=C/c3ccc(Br)cc3)c2)nc2ccccc2c1=O`: 76.9%; for `NS(=O)(=O)c1ccc(Nc2nc(N/N=C/c3ccccn3)nc(Nc3ccccc3)n2)cc1`: -46.6% (active); for `Cc1ccc(CSc2nc(-c3ccc(Cl)cc3)c(C#N)c(N3CCNCC3)n2)cc1`: 15.9%.
Take `Cn1ccnc1C(=O)/C=C/c1ccc(NC(=O)c2ccc(F)cc2)cc1`: the growth is 47.2%.
The same measure for `Oc1cccc2ccc(-c3nnc(SCc4ccc(O)c5ncccc45)o3)nc12`: -16% (active); for `COc1cc(Cn2cc3c(c2)-c2onc(CN4CCCC4)c2CC3)cc(OC)c1OC`: 92.3%.
`CS(=O)(=O)c1ccc(-c2nn(-c3ccccc3)cc2/C=N/NC(=O)c2nc(N)n[nH]2)cc1`: the growth was 103%.
With `C=C(C)[C@@H]1CC[C@]2(C(=O)NCCCCCN(CCC#N)CCC#N)CC[C@]3(C)[C@H](CC[C@@H]4[C@@]5(C)CCC(=O)C(C)(C)[C@@H]5CC[C@]43C)[C@@H]12`, the growth is 97%.
Take `COc1ccc(S(=O)(=O)NCCCNc2nccc(-c3cn(C(C)(C)C)nc3-c3ccc(Cl)c(OC)c3)n2)cc1`: the growth is 69.4%.
Take `Oc1cccc2ccc(-c3nnc(SCc4ccc(O)c5ncccc45)n3-c3ccccc3)nc12`: the growth is -0.323% (active).
As to `CC1(C)[C@@H](O)CC[C@]2(C)[C@H]3CC[C@@H]4[C@H]5[C@H](C(=O)/C=C\c6ccc([N+](=O)[O-])cc6)CC[C@]5(O)CC[C@@]4(C)[C@]3(C)CC[C@@H]12`, the growth is 82.7%.
For the molecule `COc1ccccc1NCc1cccn1Cc1ccc(F)cc1`, the growth was 81.5%.
With `COc1cccc(/C=C(/C)c2ccc3cccc(OC)c3[o+]2)c1O` the figure was 91%; with `CC(=O)c1ccc(Nc2nc(SCC(C)C)nc(-c3ccccc3)c2C#N)cc1`, 44.6%.
With `Nc1nc(Nc2ccccc2SSc2ccccc2Nc2nc(N)nc(-c3ccc4ccccc4c3)n2)nc(-c2ccc3ccccc3c2)n1` the figure was 92.4%; with `COc1cc(OC)cc(C(=O)Nc2cccc(C#Cc3cccc4[nH]nc(N)c34)c2)c1`, 43%.
As for `Cn1cc(CNc2nc3ccc(OC/C(=C/F)CN)cc3o2)ccc1=O`, the growth was 108%.
The same measure for `Fc1ccc(-c2cc3nc(C(Cl)Cl)nc(-c4ccc(F)cc4)n3n2)cc1`: -3.1% (active).
With `COc1cc(-c2nnc(SCc3ccc(O)c4ncccc34)n2-c2ccccc2)cc(OC)c1OC` the figure was -12.5% (active).
As to `C=C1CC[C@@H]2[C@]3(C)COC(c4ccccc4)O[C@@H]3CC[C@@]2(C)[C@@H]1C/C=C1/C(=O)OC[C@H]1O` (stereo not given in full), the growth is 105%.
`CCC1=Cc2cc(OC)ccc2OC12C=Cc1cc(OC)ccc1O2` (stereo not given): the growth was 57.3%.
In the case of `COc1cc(/C=C2\C(=O)Nc3cc(Cl)ccc32)ccc1OCc1ccc(F)cc1`, the growth was 89.2%.
As to `Cc1ccc2c(c1)Oc1nc(N)c(C#N)c(N)c1C2Sc1ccc(F)cc1` (stereo not given), the growth was -93.6% (active).
For the molecule `Cc1ccc(-c2nnc(SCc3ccc(O)c4ncccc34)o2)cc1`, the growth is 10.4%.
The same measure for `CCn1c(SCC(=O)Nc2cccc(C(=O)/C=C/c3ccccc3Cl)c2)nc2ccccc2c1=O`: 72.7%; for `Oc1ccc(CSc2nnc(-c3ccc(Cl)cc3)n2-c2ccccc2)c2cccnc12`: 16.3%.
Consider `CCCCCCCn1cc2c(N[C@H](C)c3ccccc3)ncnc2n1`, for which the growth was 94%.
